# Most compounds without a hit are left out; they make up all but 8.2% or so of the library.
# SW480 rereplic = inducers of DNA re-replication in SW480 colon cancer cells; SW480 DNA re-replication, Hoechst DNA content imaging, 48 h; Potency, µM (top dose mostly 46.1 µM), for the others: top-dose re-replication activation, actives largely listed as activators; 340,000 tested, 1.8% active; AID 624297; further: % of control where 0% means no effect; nearly all actives have a fitted effect of over 55% in size
#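 SW480 cells exposed to compounds for 48 hr at 37 C, 5% CO2, then Hoechst-stained 40 min. Nuclear DNA content imaged by fluorescence scanning (405 nm excitation, 500-530 nm emission); re-replication scored as increased high-intensity nuclei.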
# KB-3-1 cytotox = KB-3-1 parental cell cytotoxicity; KB-3-1 viability, CellTiter-Glo ATP luminescence, 72 h; Potency, µM (doses to about 46.1 µM), most hits filed as cytotoxic; 400,000 tested, 1.4% active; further: on the % scale 0 is the no-effect control and ±100 the full control effect; nearly all actives have a fitted effect of over 60% in size
#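 Using CellTiter-Glo luminescence, growth of non-resistant KB-3-1 adenocarcinoma cells is assessed 72 h after pin-tool compound addition at 37 °C. Normalized responses across the concentration series yield fitted curves.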
# MCF10A rereplic = induces DNA re-replication in MCF 10a normal breast cells; MCF 10A DNA re-replication, Hoechst nuclear intensity, 48 h; Potency, µM (highest dose often 46.1 µM), without a hit: at the highest dose activity, positive = re-replication, hits mostly activators; 350,000 tested, 2.9% active; further: % of control where 0% means no effect; nearly all actives have a fitted effect of over 50% in size
# KB-V1 MDR tox = KB-V1 MDR subline cytotoxicity; KB-V1 MDR cells viability, CellTiter-Glo, 72 h; Potency, µM (titrated, usually from 46.1 µM), hits mostly cytotoxic; 400,000 tested, 3.4% active; AID 1347076; further: on the % scale 0 is the no-effect control and ±100 the full control effect; nearly all actives have a fitted effect of over 60% in size
#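 Luminescent ATP read-out (CellTiter-Glo, 10 min) measures survival of drug-selected KB-V1 MDR cells after 72 h, 37 degrees C compound exposure. Medium: phenol-red-free DMEM, 10% FBS. Values from fitted concentration-response curves.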
# ELG1 DNA repair = inhibitors of ELG1-dependent DNA repair in HEK293T cells. HEK293T ELG1-luciferase reporter, luminescence, 16 h; DNA damage induced by 5-fluorouridine. Potency, µM (highest dose often 46.1 µM), for the others: at the highest dose activity change, negative = inhibition, most hits filed as inhibitors. 330,000 tested, 2.3% active; further: on the % scale 0 is the no-effect control and ±100 the full control effect; nearly all actives have a fitted effect of over 55% in size
#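 Overnight (16 hr) co-exposure of 2,000 cells/well to 5-fluorouridine and compound at 37 °C preceded detection. Luciferase was quantified via ONE-Glo luminescence; loss of signal denotes inhibition.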
# The depositor's hits bear a star; i = inactive; ? = inconclusive; / = not tested or not shown; [ ] = remark or other dose. The call rests on the fitted dose curve; in most records, active means well fitted curve in the direction sought with a large enough effect; inconclusive means small, poorly fitted or top-dose-only effect, or another doubt; inactive means no such curve, though single readings can be large; an effect the other way counts as inactive or inconclusive. Potency means the concentration at half of the fitted maximal effect.
SMILES,SW480 rereplic,KB-3-1 cytotox,MCF10A rereplic,KB-V1 MDR tox,ELG1 DNA repair
COc1cc(C(=O)NCCCNc2nc3cc(C)cc(C)c3cc2C#N)cc(OC)c1OC,14%,?,?,5.8µM*,?
CCn1c(=O)cc(OCC(=O)N2CCN(c3ccc(OC)cc3)CC2)c2ccccc21,/,i,/,i,/
Cc1cc(C)c(OCC(=O)NCCCn2nc(C)cc2C)c(C)c1,-6%,?,1%,i,-5%
CSc1ccccc1NC(=O)Nc1cccc(Cl)c1,15%,?,?,16µM*,-29%
CC(C)(CNC(=O)c1cc(-c2ccc(Cl)s2)nc2ccccc12)N1CCOCC1,23µM*,i,?,i,-3%
CN(C(=O)COC(=O)CNC(=O)C1CCCCC1)c1ccccc1,21µM*,i,-3%,?,0%
O=C1C2C3C=CC(C3)C2C(=O)N1CCCCCCN1C(=O)C2C3C=CC(C3)C2C1=O (centres undefined),-2%,?,11%,18µM*,?
CC(C)c1ccc2[nH]c(O)c(N=NC(=O)c3cccc(S(=O)(=O)Nc4ccccc4Cl)c3)c2c1,-3%,i,15µM*,i,0%
COc1ccccc1NC(=O)Cn1c(=O)n(-c2cccc(Cl)c2)c(=O)c2c1c1cc(C)ccc1n2C,/,i,/,i,/
COc1cc(OC)c(OC)cc1/C=C/c1nc2cc3ccccc3cc2c(=O)n1-c1ccc(F)cc1F,/,12µM*,/,i,/
CC1(C(=O)NS(=O)(=O)c2ccc(Cl)s2)CCN1C(=O)C1(c2ccccc2)CCCC1 (centres undefined),/,i,/,i,/
COC(=O)c1sc(N)c(C(=O)OC)c1COC(=O)c1c(C)noc1C,2.9µM*,5.2µM*,9.2µM*,5.2µM*,?
CCOC(=O)c1c(N/N=C/c2cccnc2)n[nH]c1C,?,9.2µM*,?,5.8µM*,?
COC(=O)CNC(c1ccccc1)c1cc(Br)ccc1NS(=O)(=O)c1ccccc1 (centres undefined),-1%,i,-7%,i,4%
NS(=O)(=O)c1ccc(CCNC(=O)CSc2nc3ccccc3c(=O)n2CCC(=O)N2CCCCC2)cc1,-35%,i,0.73µM*,i,0%
COc1cc(C(=O)NNC(=O)c2ccc3c(c2)OCCO3)cc(OC)c1OC,-4%,i,0%,i,-20%
CCCc1nc2ccccc2c(C(=O)N(CC)CC(=O)NCc2cccs2)c1CC,?,i,15%,i,-7%
CCn1cnc2cc(NCc3ccncc3)ccc21,-6%,i,15µM*,i,3%
O=C(CSc1nnc(-c2ccncc2)n1Cc1ccccc1)NC1CCCc2ccccc21 (centres undefined),2%,i,?,10µM*,?
COCCNC(=O)c1cc2n(n1)CCCN(Cc1ccc(C)cc1)C2=O,/,i,/,i,/
CCOc1cc(/C=C(/C#N)C(=O)Nc2ccc(O)cc2)cc(Br)c1O,2.1µM*,1µM*,0.18µM*,?,8%
CC1CCN(C(=O)CN(C)S(=O)(=O)c2cccc3nsnc23)CC1,-3%,i,1%,23µM*,12%
Cc1ccc(CN2C(=O)N(c3ccc(F)cc3)C(=O)C2CC(=O)Nc2ccc(Cl)cc2)cc1 (centres undefined),/,i,/,i,/
CCOC(=O)N1CCN(C(=O)C2CCN(C(=O)c3ccc([N+](=O)[O-])cc3)CC2)CC1,-7%,/,-6%,/,9%
O=C(Nc1cc([N+](=O)[O-])ccc1N1CCCC1)c1ccco1,0%,i,-7%,i,-13%
Clc1cc(Cl)cc(C2=NC(Cc3ccccc3)CO2)c1 (centres undefined),18%,i,-48%,i,/
CCOC(=O)N1CCN(S(=O)(=O)c2cc(OCC(=O)NC3CCCCC3)c(C)cc2Cl)CC1,?,i,0%,i,18µM*
O=C(Nc1sc2c(c1C(=O)NCc1cccnc1)CCCC2)c1ccco1,-8%,i,?,23µM*,-21%
CCOC(=O)C1=C(O)/C(=C/c2cn(CC(=O)N3CCCC3)c3ccccc23)SC1=Nc1ccccc1,?,15µM*,8.2µM*,i,4.1µM*

# High-throughput results deposited in PubChem by National Center for Advancing Translational Sciences (NCATS).
